Screening results deposited in PubChem BioAssay by several laboratories.
NPR1 activator: GC-A (human) enzyme activation; HEK293 GC-A cells, cGMP TR-FRET, EC30 ANP; 0% at EC30 ANP, 100% saturating ANP; AID 1671463; 370,000 tested, 0.14% active; activation, % at 10 µM; P16066; in the data active means activation above about 40%
Rev-erbA mod: Rev-erb alpha (human) modulation. 370,000 tested, 0.79% active. P20393. Rev-erbα–FITC-DNA binding, fluorescence polarization, 90 min. activity, % at 10 µM;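 active means activity above about 14%, limit read from the data; passing the limit was not always enough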;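 further: 0% = DMSO wells with 35 nM protein and 100% = DMSO wells with 750 nM protein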
PG9 Ab binder: PG9 antibody binding by small molecule; AID 624416; TR-FRET gp120-PG9 antibody binding; 360,000 tested, 0.43% active; inhibition, % at 6.7 µM; in the data active means inhibition above about 8.5%
V-ATPase pH: regulators of yeast V-ATPase proton transport | S. cerevisiae, pHLuorin cytosolic pH fluorescence | response, % at 10 µM | 350,000 tested, 0.37% active | AID 504577; in the data active means response mostly above about 7.3%, no sharp cut-off; inactive means mostly below about 5.4%; further: actives read high
GC-B act: GC-B (human) receptor activation | P20594 | HEK293-GC-B cells, CNP EC30, cGMP TR-FRET; 0% at EC30 CNP, 100% saturating CNP | activation, % at 10 µM | 370,000 tested, 0.11% active;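 active means activation at 10 µM reaching about 35% in either raw or pattern-adjusted values, limit read from the data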
NR1D1 mod conf: confirmation of modulators of human Rev-erb alpha DNA binding; shares compounds with Rev-erbA mod; activation, % at 25 µM; 3,000 tested, 61% active; Rev-erb alpha FITC-DNA binding, fluorescence polarization, 90 min;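 active means activation at or above a set limit, or at least 3 SD above the negative control mean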;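 further: 0% = 35 nM protein with DMSO and 100% = 750 nM protein high control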
RORg DNA counter: RORgamma DNA-binding activity, dose-response counter-screen; purified RORgamma protein-FITC-DNA binding, fluorescence polarization; IC50, µM; 910 tested, 8% active; shares compounds with Rev-erbA mod;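 active means Compounds whose fitted half-maximal concentration for disrupting protein-DNA binding is below 10 micromolar; the record names Rev-erb in its text, so the target is in doubt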
The depositor's hits bear a star; x = not tested or not shown. This is a sample that favours compounds with a hit; in the whole collection about 1.6% have one here.

SMILES | NPR1 activator | Rev-erbA mod | PG9 Ab binder | V-ATPase pH | GC-B act | NR1D1 mod conf | others
COc1ccc(NC(=S)Nc2cc(C)cc(C)n2)cc1OC | 4 | 22* | -2 | 2 | 2 | 0
C#CCNC(=O)C[C@H]1C[C@@]2(C(=O)OC)C(=C[C@H](C(C)(C)C)O[C@@H]2C)N(Cc2cccc3ccccc23)C1=O | -12 | 6 | x | x | -14 | x
CN(C)S(=O)(=O)c1ccc(C(=O)OCC(=O)c2csc(N3CCCCC3)n2)cc1 | 1 | 24* | -1 | -4 | 0 | 11
c1ccc(-c2nc(-n3nc4ccccc4n3)nc3ccccc23)cc1 | -8 | 2 | 0 | 6 | -13 | x
Cc1ccc(S(=O)(=O)c2nc(Nc3ccccc3C#N)sc2Cl)cc1 | 11 | 27* | 46* | 5 | -10 | 36* | RORg DNA counter=>40
O=C(CCCC(=O)OCC(=O)c1cccs1)Nc1ccc(F)cc1 | 0 | 1 | 1 | 8 | 1 | x
O=C(CSc1nc2ccccc2nc1N1CCCCC1)NCc1ccc(Cl)cc1Cl | 1 | 47* | x | x | -8 | 41* | RORg DNA counter=>40
Cn1c(=O)cc(OCCCC(=O)Nc2cc(-c3cn[nH]c3)ccn2)c2ccccc21 | -2 | 0 | x | x | -2 | x
N#Cc1cccc(NC(=O)O[C@@H]2CC[C@@]34CCCN3C(=O)CCC[C@H]4C2)c1 | -2 | 3 | x | x | -8 | x
COc1ccc(NC(=O)CSc2nc3ccccc3c(=O)n2-c2ccc3c(c2)OCO3)c(OC)c1 | 12 | 84* | -1 | -2 | 18 | 127* | RORg DNA counter=>40
COc1ccc(C2C(C(=O)Nc3ccc(Cl)c(Cl)c3)CCC(=O)N2c2ccc(OC)cc2)cc1 (stereo unspecified) | -1 | -1 | x | x | -1 | x
O=C(Cc1ccccc1)NC1CCCCN(Cc2ccc(Cl)cc2)C1=O (stereo unspecified) | 0 | -5 | x | x | 0 | x
CN1CCN(Cc2c(O)ccc3occ(C(=O)c4ccccc4)c23)CC1 | -7 | 1 | 2 | -4 | -3 | x
CSc1nc(-c2ccc(Cl)cc2)c(C#N)c(=O)[nH]1 | 2 | -4 | 4 | 3 | -3 | x
O=C(CSc1nnc(-c2ccccn2)n1-c1ccccc1)Nc1ccc(OCc2ccccc2)cc1 | 1 | -3 | x | x | 4 | x
O=C1c2cccc3c(O)ccc(c23)C(=O)N1Cc1ccccc1 | 12 | 73* | 0 | -8 | 2 | 73* | RORg DNA counter=>40
CN(C)c1cc(-c2ccc(Cl)c(Cl)c2)oc(=O)c1Cl | 7 | 36* | 0 | -3 | -7 | -4
COc1ccc(C2C(C(=O)Nc3cc(OC)ccc3OC)CCC(=O)N2c2ccc(OC)cc2)cc1 (stereo unspecified) | -3 | 0 | x | x | 0 | x
Cc1ccc(CNC(=O)O[C@H]2CC[C@@]34CCCN3C(=O)CCC[C@H]4[C@H]2C)cc1 | -1 | -2 | x | x | -3 | x
CCc1oc2ccccc2c1C(=O)c1cc(I)c(O)c(I)c1 | x | 2 | x | x | x | x
Cc1ccc2cc(C)c(SCC(=O)Nc3ccc(S(=O)(=O)N4CCCC4)cc3)nc2c1 | -4 | 27* | 2 | -3 | 0 | 19*
CCCCC(CC)COC(=O)c1ccc(Nc2nc(Nc3ccc(C(=O)OCC(CC)CCCC)cc3)nc(Nc3ccc(C(=O)OCC(CC)CCCC)cc3)n2)cc1 (stereo unspecified) | x | 7 | x | x | x | x
O=C(Nc1cccc(-c2nc3ncccc3o2)c1)c1sc2ccccc2c1Cl | 1 | 1 | 0 | 3 | 5 | x
NS(=O)(=O)c1ccc(CCNC(=O)c2ccc(Cn3c(=O)[nH]c4ccccc4c3=O)cc2)cc1 | 5 | 19* | 8 | -2 | 3 | 1
Cc1nn2c(N3CCOCC3)cc(C(C)(C)C)nc2c1-c1ccc(Cl)cc1 | 5 | 30* | 0 | 5 | -7 | -5
O=C(NCc1ccccc1)OCCCN1C(=O)CCC12CCCCC2 | -1 | -3 | x | x | 1 | x
CN(C)C(=O)CSc1nc(-c2ccccc2)c(-c2ccccc2)o1 | -36 | 7 | -2 | -1 | -8 | x
C=CCSc1nc(N)c(C(=O)Nc2ccccc2OC)cc1C(=O)Nc1ccccc1 | 1 | 20* | 3 | 3 | 2 | 15
